Laboratory results from PubChem BioAssay AID1645887 (National Center for Advancing Translational Sciences (NCATS), 2021).
About 40 (0.2%) of roughly 16,000 compounds were called active. Inconclusive results (about 1%) are left out. The call rests on the fitted dose curve; in most records, active means well fitted activation curve with a large enough effect; inconclusive means small, poorly fitted or top-dose-only effect, or another doubt; inactive means no such curve, though single readings can be large or run the other way. The sample as a whole holds a higher share of actives than the screen did. More than one record can exist for a structure, and the calls need not agree. Residues, ends and D or L forms follow the SMILES beside them.

Each compound was assayed against Rap guanine nucleotide exchange factor 4 (Homo sapiens) (UniProt Q8WZA2) (assay: Validation qHTS for agonist of cAMP-regulated guanine nucleotide exchange factor 4 (EPAC2)). Conditions: EPAC2 Rap1B BODIPY-GDP exchange, fluorescence; activation: stronger effect = higher value.
Text: Principle Investigator: Xiaodong Cheng Ph.D.
The University of Texas Medical Branch, […], TX
In multi-cellular eukaryotic organisms, the effects of cAMP are transduced by two ubiquitously-expressed intracellular cAMP receptors, the classic protein kinase A/cAMP-dependent protein kinase (PKA/cAPK) and the more recently discovered exchange protein directly activated by cAMP/cAMP-regulated guanine nucleotide exchange factor (EPAC/cAMP-GEF). Both PKA and EPAC are ubiquitously expressed in all tissues, and an increase in intracellular cAMP levels will lead to the activation of both PKA and EPAC. Therefore, careful dissections of the individual role and relative contribution of EPAC and PKA within the overall cAMP signaling in various model systems are critical for further elucidating the mechanism of cAMP signaling. To date no EPAC-specific antagonists and agonist, as well as isoform-specific agonists have been reported, and developing EPAC-specific pharmacological probes to determine the physiological functions that EPAC play in the overall cAMP-mediated signaling remains a major challenge within the research field. Furthermore, identified regulators of EPAC may lead to new mechanism-based therapeutic strategies specifically targeting the EPAC / cAMP-signaling components as EPAC has been implicated to play important roles in major human pathological conditions such as diabetes, heart disease, and cancer.
This qHTS will be used to screen the Molecular Libraries Small Molecule Repository (MLSMR) as a concentration-titration series using the NCGC unique quantitative screening (qHTS) platform to find activators for EPAC1. In addition, this assay will also be used as a counterscreen for the EPAC2 qHTS. This fluorescent based assay is developed and validated for EPAC1 that measures exchange using EPAC effector Rap1 complex with BODIPY-GDP, a GDP analog with a tethered fluorophores. Activators are identified by monitoring the change in fluorescence signal as the exchanged free BODIPY-GDP has a reduced fluorescence compared to Rap1-bound BODIPY-GDP. Increase in signal (activation) is the desired outcome for the EPAC1 agonist while no activity in this assay is desired for the EPAC2 agonist counterscreen.
[1] de Rooij, J., Zwartkruis, F. J., Verheijen, M. H., Cool, R. H., Nijman, S. M., Wittinghofer, A., and Bos, J.L. (1998) Nature 396, 474-477.
Briefly, three uL of reagents (100 nM EPAC2, 250 nM RAP1B-BODIPY-GDP, 50 uM GDP) were dispensed into a 1536-well Greiner black solid-bottom medium binding assay plate. Controls and test compounds (23 nL) were transferred to the plate via a Kalypsys pin tool equipped with a 1536-pin array. The plates were centrifuged at 1,000 rpm for 15 seconds followed by 5 minute incubation at room temperature. The assay plates were read at 5 minute intervals for 30 minutes in the ViewLux plate reader using 480nm excitation and 540nm emission filters. The results were normalized to the agonist positive control of 6.5 mM cAMP.
On the % scale 0 is the no-effect control and ±100 the full control effect; potency means the concentration at half of the fitted maximal effect.
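Wherever activation is given: exchange makes BODIPY-GDP fluorescence drop when released from Rap1B; series mostly up to about 150 µM.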

Sequence of Rap guanine nucleotide exchange factor 4 (Homo sapiens) (Q8WZA2 whole entry, looked up): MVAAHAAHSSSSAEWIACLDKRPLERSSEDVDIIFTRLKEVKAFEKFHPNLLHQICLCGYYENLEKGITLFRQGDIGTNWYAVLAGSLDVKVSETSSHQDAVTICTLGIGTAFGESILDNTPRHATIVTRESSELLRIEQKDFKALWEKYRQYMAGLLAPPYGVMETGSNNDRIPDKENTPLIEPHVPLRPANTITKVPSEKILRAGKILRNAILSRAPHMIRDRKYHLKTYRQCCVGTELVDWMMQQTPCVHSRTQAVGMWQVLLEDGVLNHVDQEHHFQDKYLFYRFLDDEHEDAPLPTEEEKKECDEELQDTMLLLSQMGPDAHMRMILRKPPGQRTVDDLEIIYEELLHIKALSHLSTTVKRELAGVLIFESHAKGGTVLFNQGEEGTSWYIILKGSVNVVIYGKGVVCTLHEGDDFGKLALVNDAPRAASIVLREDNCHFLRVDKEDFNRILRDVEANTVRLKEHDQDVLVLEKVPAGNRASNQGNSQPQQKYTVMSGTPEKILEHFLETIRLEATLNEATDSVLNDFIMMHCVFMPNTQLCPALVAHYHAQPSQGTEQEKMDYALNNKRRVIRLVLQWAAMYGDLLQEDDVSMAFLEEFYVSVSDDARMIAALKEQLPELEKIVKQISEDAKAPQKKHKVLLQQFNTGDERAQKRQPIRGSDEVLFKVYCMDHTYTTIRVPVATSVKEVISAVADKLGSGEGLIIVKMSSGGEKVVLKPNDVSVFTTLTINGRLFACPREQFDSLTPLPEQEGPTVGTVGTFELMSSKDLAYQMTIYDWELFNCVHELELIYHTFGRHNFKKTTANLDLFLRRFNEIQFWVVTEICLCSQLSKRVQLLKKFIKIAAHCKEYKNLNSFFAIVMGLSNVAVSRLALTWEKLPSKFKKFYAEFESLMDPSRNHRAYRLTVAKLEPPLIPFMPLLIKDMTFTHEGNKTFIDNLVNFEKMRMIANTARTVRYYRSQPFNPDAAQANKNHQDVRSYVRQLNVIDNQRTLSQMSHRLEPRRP

| Structure (SMILES) | activation | Potency |
| --- | --- | --- |
| Clc1cccc[n+]1CCc1ccccc1 | -40.7% (inactive) |  |
| CN(C)C(=O)c1ccc(-c2cc(NCc3cccs3)ncn2)cc1 | -16.8% (inactive) |  |
| CCN(CC)CCCC(C)Nc1c2ccc(Cl)cc2nc2ccc(OC)cc12 (stereo not drawn) |  | 89.1 µM (active) |
| CN(C)C(=O)c1ccc(-c2nc(N3CCOCC3)c3ccccc3n2)cc1 | -5.48% (inactive) |  |
| Cc1c(C(=O)N(C)Cc2cscn2)sc2ncnc(NC[C@H]3CCc4ccccc4O3)c12 | -2.34% (inactive) |  |
| O=C(CNC(=O)c1cccnc1)c1ccc(F)cc1 | -17.4% (inactive) |  |
| COc1cccc(Cn2c(=O)c(C)nc3cnc(N4CCOCC4)nc32)c1 | 1.39% (inactive) |  |
| COc1ncc2nc(C)c(=O)n(Cc3cccs3)c2n1 | -6.26% (inactive) |  |
| COc1cccc2c1C(=O)c1c(O)c3c(c(O)c1C2=O)C[C@@](O)(C(=O)CO)C[C@@H]3O[C@H]1C[C@H](N)[C@H](O[C@@H]2CCCCO2)[C@H](C)O1 | 1.58% (inactive) |  |
| COc1cccc(CNC(=O)c2c(OC)cc(=O)n3c2CCN(C(=O)c2csc(C)n2)CC3)c1 | 1.41% (inactive) |  |
| CC(C)NC(=O)N1CCC2(CC1)CCN(S(=O)(=O)c1ccccc1)CC2 | -7.09% (inactive) |  |
| CO[C@H]1[C@H](NC(=O)c2ccco2)c2ccccc2C12CCN(Cc1cnc(N(C)C)s1)CC2 | -21.4% (inactive) |  |
| C=C[C@@H]1c2cc(C)ccc2N(S(=O)(=O)c2ccc(C)cc2)[C@H](c2ccc(OC(C)=O)cc2)C1(C#N)C#N | -9.82% (inactive) |  |
| OC(CN1CCCCC1)c1cc(-c2ccccc2)on1 (stereo not drawn) | 8.32% (inactive) |  |
| CN1CCN(c2ncc3nc(CCc4ccccc4)c(=O)n(Cc4cccs4)c3n2)CC1 | 14.9% (inactive) |  |
| N#CC[C@H](Cc1ccccc1)N1CC[C@@H](NC(=O)OCc2ccccc2)CCC1=O | -28.7% (inactive) |  |
| COc1ccccc1/C=C\C(=O)OC[C@@H]1CCCN2CCCC[C@H]12 | -21.1% (inactive) |  |
| CSc1nnc(CNC(=O)c2c(-c3ccccc3)noc2C)n1-c1ccc(F)cc1 | -0.342% (inactive) |  |
| COc1ccccc1CNc1ncncc1-c1ccccc1CN(C)C | -6.39% (inactive) |  |
| Cc1cc2nc3c(=O)[nH]c(=O)nc-3n(C[C@H](O)[C@H](O)[C@H](O)COP(=O)(O)OP(=O)(O)OC[C@H]3O[C@@H](n4cnc5c(N)ncnc54)[C@H](O)[C@@H]3O)c2cc1C |  | 89.1 µM (active) |
| CC(C)CC(NC(=O)CN)C(=O)NC(Cc1ccccc1)C(=O)O (stereo not drawn) (H-Gly-Leu-Phe-OH; configuration not given here) | -3.33% (inactive) |  |
| Cn1c2c(c(=O)c3ccccc31)C[C@@H](O)C(C)(C)O2 | -9.21% (inactive) |  |
| O=C(O)c1cccc(/C=C2/C[C@@H]3[C@@H](/C=C/[C@@H](O)C4CCCCC4)[C@H](O)C[C@@H]3O2)c1 | 15.9% (inactive) |  |
| COCCn1c(=O)c(CCc2ccccc2)nc2cnc(N3CCN(C)CC3)nc21 | -2.75% (inactive) |  |
| COc1cccc(-c2ccc3ncnc(NCc4cccnc4)c3c2)c1 | -11% (inactive) |  |
| CCN(CC)CCCC(C)Nc1cc(/C=C/c2ccccc2Cl)nc2cc(Cl)ccc12 (stereo not drawn) | 16.5% (inactive) |  |

| Structure (SMILES) | activation | Potency |
| --- | --- | --- |
| CC(C)C(C)/C=C/C(C)C1CCC2C3=CCC4CC(=O)CC[C@@]4(C)C3CC[C@]21C (stereo partly drawn) | 0.449% (inactive) |  |
| Cc1noc(C)c1-c1nc(NCc2cccnc2)c2ccccc2n1 | -6.22% (inactive) |  |
| Cc1ccc(N)cc1O | 2.89% (inactive) |  |
| CN(C)c1ccc(/C=C/c2c3ccccc3nc3ccccc23)cc1 | -14.9% (inactive) |  |
| O=C(c1ccncc1)N1CCC2(CCCN(c3ccc(-c4ccccc4)cc3)C2)CC1 | -3.07% (inactive) |  |
| CC1(C)CCC2=C(O1)c1ccccc1C(=O)C2=O | 17.8% (inactive) | 70.8 µM (active) |
| CCNc1ncc2nc(-c3ccccc3)c(=O)n(CCc3ccccc3)c2n1 | 4.35% (inactive) |  |
| Cc1cc2c(c(-c3cnccn3)c1)OC(CNC(=O)c1ccc(-n3nc(C)cc3C)cc1)C2 (stereo not drawn) | -7.18% (inactive) |  |
| O=C(O)COc1ccc(CCNS(=O)(=O)c2ccccc2)s1 | 2.15% (inactive) |  |
| Cc1cc2nc3c(=O)[nH]c(=O)nc-3n(CC(O)C(O)C(O)CO)c2cc1C (stereo not drawn) |  | 89.1 µM (active) |
| O=S1(=O)CCOCCCN1Cc1cccc(F)c1 | -1.25% (inactive) |  |
| C[C@@H]1CN(Cc2ccc3c(c2)CN(Cc2cccc4c2OCO4)CCO3)C[C@H](C)O1 | -2.91% (inactive) |  |
| CCOC(=O)CCC(=O)O[C@H]1C(O[C@@H]2C(C)[C@H](O[C@H]3C[C@@](C)(OC)C(O)C(C)O3)C(C)C(=O)OC(CC)[C@@](C)(O)C(O)[C@H](C)C(=O)C(C)C[C@]2(C)O)OC(C)CC1N(C)C (stereo partly drawn) | -16.2% (inactive) |  |
| COc1ccccc1CNc1ccnc(-c2ccoc2)n1 | -10.4% (inactive) |  |
| C=CCN1[C@@H](Cc2ccccc2)COCCS1(=O)=O | -11.2% (inactive) |  |
| C=C1Cc2c(Cl)cc3[nH]c4c5c3c2[C@@]2(O)[C@@H]1C[C@@H]2C(C)(C)O[C@H]5[C@@H]1CC[C@@]2(O)[C@@]35O[C@@H]3[C@@H](O)[C@@H](C(=O)O)O[C@H]5CC[C@]2(C)[C@@]41C | -9.97% (inactive) |  |
| Cc1c(C(=O)NCc2ccco2)cnn1-c1ncc2c(n1)-c1ccccc1CC2 | -0.162% (inactive) |  |
| O=C(Nc1ccc(C(F)(F)F)cc1[N+](=O)[O-])O[C@H]1[C@H](Cc2ccccc2)NS(=O)(=O)[C@H]2C[C@@H]3C=C[C@]12O3 | -19.6% (inactive) |  |
| Cc1nc(NCc2c(F)cccc2F)sc1-c1ccn(CCN2CCOCC2)n1 | -13.4% (inactive) |  |
| Cc1cccc(CN2Cc3cccc4c3[C@H](C=CC4)CC2=O)c1 | -35.8% (inactive) |  |
| CCOC(=O)c1c[nH]c2cc(OCC(C)C)c(OCC(C)C)cc2c1=O | -9.73% (inactive) |  |
| CC(=O)OC1CCC2(C)C3CC(=O)C4(C)C(CC5OC6(CCC(C)CO6)C(C)C54)C3CC[C@H]2C1 (stereo partly drawn) | -13.5% (inactive) |  |
| CCNc1ncc2nc(-c3cccs3)c(=O)n(CCc3ccccc3)c2n1 | -14% (inactive) |  |
| CCn1c(-c2ccccc2F)nc2cc(NC(C)=O)cc(C(=O)N3CCNC(=O)C3CC(=O)OC)c21 (stereo not drawn) | -2.82% (inactive) |  |
| C[C@]12CC[C@@H]3c4ccc(OC(=O)c5ccccc5)cc4CC[C@H]3[C@@H]1CC[C@@H]2O | -2.11% (inactive) |  |
| CC(=O)O[C@H]1C[C@H]2CC[C@@H]3[C@H]4C[C@@H]([N+]5(C)CCCCC5)[C@@H](OC(C)=O)[C@]4(C)CC[C@@H]3[C@@]2(C)C[C@@H]1[N+]1(C)CCCCC1 | -8.62% (inactive) |  |
